Compound activity: PubChem BioAssay, National Center for Advancing Translational Sciences (NCATS)
Only some compounds are listed: those with a hit (about 21% of all), similar ones and a draw of the others.
SARS PLP yeast: SARS-CoV PLP inhibition in yeast. S. cerevisiae expressing SARS-CoV PLpro, growth rescue. Potency, µM (highest dose often 32.9 µM), for inactives: top-dose activity, positive = growth rescue, usual class: activators. hit rate 0.19% among 330,000. AID 485353; calls by dose curve; note: potency is the fitted concentration of half-maximal effect; 0% is about no effect; nearly all actives have a fitted effect of over 55% in size
NS1 function inh: influenza NS1 inhibition | hit rate 0.4% among 270,000 | Potency, µM (doses to about 46.1 µM), without a hit: at the highest dose activity, positive = more growth | AID 2326; calls by dose curve; note: potency is the fitted concentration of half-maximal effect; actives are rising curves; nearly all actives have a fitted effect of over 50% in size
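A cell-based growth assay was used: compounds that relieve NS1-induced slow growth of budding yeast raise OD600. Assay medium was yeast nitrogen base with ammonium sulphate and -URA supplement, pH 6.0, with 2% galactose.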
CHX counter: counter-screen hit for Shiga toxin inhibitors, cycloheximide. cell reporter, cycloheximide protein synthesis inhibition counterscreen. hit rate 12% among 300,000. AID 2314. max response, %; in the data active = max response mostly above about 13%, no sharp cut-off; inactive = mostly below about 14%; note: read at 38.3 µM for the half of the compounds with a filed dose; 0% is about no effect
Pf growth 96h: P. falciparum growth inhibition at 96 hour, primary screen for plastid delayed-death inhibitors; P. falciparum luciferase reporter growth, 96 h; Potency, µM (highest dose often 28.7 µM), inactives show at the highest dose activity change, negative = inhibition, most hits filed as inhibitors; hit rate 6.9% among 320,000; AID 504834; note: potency is the fitted concentration of half-maximal effect; % is set by controls: 0 for no effect and ±100 for the full control effect
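Two-generation exposure (96 h) targets delayed-death phenotype. Reporter parasites carrying integrated firefly luciferase, in red cells at 2% hematocrit and 0.05% parasitemia final, kept at 37 C, 5% CO2; luminescence loss indicates inhibition.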
Pf growth 48h: inhibits P. falciparum growth in the first generation, 48 h | Potency, µM (highest dose often 28.7 µM), for the others: at the highest dose activity change, negative = inhibition, most hits filed as inhibitors | hit rate 5.9% among 310,000 | AID 504832 | P. falciparum luciferase growth in erythrocytes, 48 h; note: potency is the fitted concentration of half-maximal effect; % is set by controls: 0 for no effect and ±100 for the full control effect
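Cell-based growth assay: transgenic P. falciparum expressing firefly luciferase, cultured in red cells within RPMI 1640 containing 0.5% w/v Albumax, 24 mM bicarbonate and gentamycin. A drop in luciferase activity indicates inhibition.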
Shiga toxin inh: Shiga toxin inhibition; hit rate 9.2% among 290,000; Vero cells, Shiga toxin protein synthesis inhibition reporter; inhibition, % at 38.7 µM; in the data active = inhibition mostly above about 28%, no sharp cut-off; inactive = mostly below about 43%; note: 0% is about no effect
* = called active by the depositor. Unless noted, calls come from the whole dose curve; as a rule, active = well fitted inhibition curve with a large enough effect; inconclusive = small, poorly fitted or top-dose-only effect, or another doubt; inactive = no such curve, though single readings can be large or run the other way.

What do the screens show for `C[C@@H](NC(=O)c1nc[nH]c1C(=O)N[C@@H](Cc1ccccc1)C(=O)OC(C)(C)C)c1ccccc1`?
SARS PLP yeast: -0.2%; NS1 function inh: inconclusive; CHX counter: 0.9; Pf growth 96h: inconclusive; Pf growth 48h: inconclusive; Shiga toxin inh: -2.1

What do the screens show for `COc1ccc(C(=O)N2CCN(c3ccc([N+](=O)[O-])c(NCCc4ccc(OC)c(OC)c4)c3)CC2)cc1`?
SARS PLP yeast: 3.9%; NS1 function inh: 4.9%; CHX counter: -2.7; Pf growth 96h: 4.65µM*; Pf growth 48h: 10.4µM*; Shiga toxin inh: -0.7

What do the screens show for `COc1ccccc1CN=c1c([N+](=O)[O-])nn(-c2ccc3c(c2)OCCO3)n1O`?
SARS PLP yeast: -6.5%; NS1 function inh: -8.0%; CHX counter: 62.3*; Pf growth 96h: -21.2%; Pf growth 48h: -12.3%; Shiga toxin inh: 31.5*

How did Cc1cc(C)n(-c2ccc(C(=O)OCC(=O)Nc3ccccc3F)cc2)n1 do in these assays?
SARS PLP yeast: -1.6%

How did O=C(c1ccc2c(c1)OCO2)N1CCN(c2ccc(F)cc2)CC1 do in these assays?
SARS PLP yeast: 10.3%; NS1 function inh: 1.0%; CHX counter: 18.5*; Pf growth 96h: 11.0%; Pf growth 48h: 23.8%; Shiga toxin inh: 32.7

What do the screens show for `CCN(CC)S(=O)(=O)c1ccc2oc(C(=O)N3CCc4ccccc4C3)c(C)c2c1`?
SARS PLP yeast: 1.9%; NS1 function inh: 27.8%; CHX counter: -4.6; Pf growth 96h: 9.28µM*; Pf growth 48h: inconclusive; Shiga toxin inh: 4.2

Results for C=CCNC(=O)C(=O)NCC1CCCN1S(=O)(=O)c1cccs1 (stereo not drawn) ?
SARS PLP yeast: 1.5%; Pf growth 96h: -23.1%; Pf growth 48h: inconclusive

Results for CCC(C)(C)NC(=O)c1ccc2c(c1)N(CC(=O)NC1CCCC1)C(=O)C(C)(C)O2 ?
SARS PLP yeast: 2.6%; NS1 function inh: -2.2%; CHX counter: -4.6; Pf growth 96h: 6.57µM*; Pf growth 48h: 0.5%; Shiga toxin inh: -6.3

How did OC(CNCc1ccco1)COc1ccccc1 (stereo not drawn) do in these assays?
SARS PLP yeast: 0.8%; NS1 function inh: 2.0%; CHX counter: 1.6; Pf growth 96h: -0.7%; Pf growth 48h: 5.2%; Shiga toxin inh: 24.4

How did COc1ccc(CNCc2ccco2)cc1OCc1ccccc1 do in these assays?
SARS PLP yeast: 3.4%; NS1 function inh: inconclusive; CHX counter: 40.9*; Pf growth 96h: 68.3%; Pf growth 48h: 71.7%; Shiga toxin inh: 89.8*

How did C#CCOCCOCCOCCNc1nc(N2CCN(C(=O)CCCCCCCCCCNC(=O)[C@H]([C@@H](C)CC)n3cc(CCCCCN)nn3)CC2)nc(N2CCN(C(=O)CCCCCCCCCCNC(=O)[C@@H]([C@H](C)CC)n3cc(CCCCCN)nn3)CC2)n1 do in these assays?
SARS PLP yeast: 2.1%; Pf growth 96h: inconclusive; Pf growth 48h: 3.29µM*

Results for CCOC(=O)C1=C(CNCCOc2ccc(OC)cc2)NC(=O)NC1c1ccc2c(c1)OCO2 (stereo not drawn) ?
SARS PLP yeast: 1.5%; CHX counter: 1.6; Pf growth 96h: inconclusive; Pf growth 48h: 11.7µM*; Shiga toxin inh: -3.1

Results for COc1ccc(Cn2c(=O)oc3ccc(C)cc32)cc1 ?
SARS PLP yeast: -1.9%; NS1 function inh: -8.7%; CHX counter: -5.2; Pf growth 96h: inconclusive; Pf growth 48h: -4.2%; Shiga toxin inh: -3.7

Results for CCn1cnc2cc(NCc3nc4ccccc4n3Cc3ccccc3)ccc21 ?
SARS PLP yeast: -20.3%; NS1 function inh: 12.1%; CHX counter: 32.6*; Pf growth 96h: 152.2%; Pf growth 48h: 9.2%; Shiga toxin inh: 50.4*

How did COc1ccc(CCC(C)NCC2CCCCC2)cc1 (stereo not drawn) do in these assays?
SARS PLP yeast: -16.1%; NS1 function inh: -6.8%; CHX counter: 0.4; Pf growth 96h: 13.1µM*; Pf growth 48h: inconclusive; Shiga toxin inh: -14.6

What do the screens show for `CC(OC(=O)c1ccc2c(c1)NC(=O)CS2)C(=O)c1ccc(F)cc1` (stereo not drawn)?
SARS PLP yeast: -8.0%

How did COc1cc(OC)cc(C(=O)N2CCN(C(=O)c3cccnc3)CC2)c1 do in these assays?
SARS PLP yeast: 7.0%; NS1 function inh: -4.4%; CHX counter: 0.7; Pf growth 96h: 14.7µM*; Pf growth 48h: inconclusive; Shiga toxin inh: -10.2

Results for CC(/C=C/c1ccccc1)=N\Nc1nc(-c2ccccc2)cs1 ?
SARS PLP yeast: -2.5%; NS1 function inh: 22.0%; CHX counter: 1.7; Pf growth 96h: inconclusive; Pf growth 48h: inconclusive; Shiga toxin inh: 11.8

What do the screens show for `Cc1ccc(-c2nn(-c3ccccc3)cc2/C=C(\C#N)c2cccc(C#N)c2)o1`?
SARS PLP yeast: -0.7%; NS1 function inh: 2.1%; CHX counter: -2.5; Pf growth 48h: 11.7µM*; Shiga toxin inh: -0.8

Results for CCN(C(=O)c1c(C)cc(=O)oc1C)c1ccc2c(c1)OCO2 ?
SARS PLP yeast: 7.2%; NS1 function inh: 2.6%; CHX counter: -2.0; Pf growth 96h: 40.3%; Pf growth 48h: 36.2%; Shiga toxin inh: -4.1

What do the screens show for `COC(=O)C1=C(CN2CCCc3ccccc32)NC(=O)NC1c1ccc(F)cc1` (stereo not drawn)?
SARS PLP yeast: -2.5%; NS1 function inh: -9.6%; CHX counter: 20.5; Pf growth 96h: -9.9%; Pf growth 48h: 93.9%; Shiga toxin inh: 101.4*

How did Cc1ccc(C(=O)N/N=C\c2cccnc2)s1 do in these assays?
SARS PLP yeast: 1.6%; NS1 function inh: 3.7%; CHX counter: 30.5*; Pf growth 96h: -20.9%; Pf growth 48h: 31.9%; Shiga toxin inh: 55.4*

Results for O=C(CSc1nc(SCC(=O)NCc2ccccc2)n(-c2ccccc2)n1)NCc1ccccc1 ?
SARS PLP yeast: 4.3%; NS1 function inh: -12.2%; CHX counter: -3.2; Pf growth 96h: 9.28µM*; Shiga toxin inh: -13.3

How did CCc1cc2c(=O)n(CC(C)C)cnc2s1 do in these assays?
SARS PLP yeast: 2.0%; NS1 function inh: 3.7%; CHX counter: 48.3*; Pf growth 96h: 52.0%; Pf growth 48h: 96.8%; Shiga toxin inh: 62.8*

What do the screens show for `CC(C)(C)c1ccc(OCCC(=O)Nc2cccc(S(=O)(=O)N3CCCC3)c2)cc1`?
SARS PLP yeast: 2.9%; Pf growth 96h: inconclusive; Pf growth 48h: 10.4µM*

What do the screens show for `C/C(=N\Nc1nc(-c2ccc(C)cc2C)cs1)c1cc2ccccc2oc1=O`?
SARS PLP yeast: -19.1%; NS1 function inh: inconclusive; CHX counter: 4.1; Pf growth 96h: inconclusive; Pf growth 48h: -9.9%; Shiga toxin inh: 5.0

What do the screens show for `Cc1cccc(C)c1OCc1cc(C(=O)N(C)Cc2nc3ccccc3[nH]2)no1`?
SARS PLP yeast: -3.9%; NS1 function inh: -37.4%; CHX counter: 12.5; Pf growth 96h: -3.5%; Pf growth 48h: -15.3%; Shiga toxin inh: 21.1
